Measurements from the supplement of paper PMC12494721.
Where a name gives a salt, the structure may show the parent alone.

How the values were obtained:
Settings in all cases: incubation time: 27 h, anaerobic, 37 °C;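 for the amine columns active = adjusted P below 0.05 in both replicates with a change the same way and a mean fold change under 0.8 or over 1.25; inactive = the rest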
[1] = system: Clostridium sporogenes DSM 1664; assay: growth (OD595) fold change vs plate DMSO controls (fold change (ratio)); higher = more growth
Procedure, shortened: (§1)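 Anaerobic 27 h, 37 °C mGAM 96-well cultures were shaken, then read for absorbance at 595 nm. Values were blank-subtracted and corrected for compound background using 20 µM compound solutions in water. A calibration factor of 5 converted them to OD. Growth is the fold change versus the median of plate DMSO controls. Fold changes above 1.5 were set to NA, and values are the mean of 2 biological replicates.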

Escherichia coli IAI1 [2] = assay: as above
Procedure, shortened: as §1

[3] = system: Klebsiella aerogenes DSM 30053; assay: as above
Procedure, shortened: as §1

[4] = system: Ruminococcus gnavus DSM 108212; assay: as above
Procedure, shortened: as §1

[5] = system: Klebsiella aerogenes DSM 30053; assay: fold change of Histamine concentration vs plate DMSO controls (fold change (ratio)); higher = more amine produced, active = hit call of the paper (significant change in both replicates, either direction)
Procedure, shortened: (§2)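 Anaerobic mGAM cultures of four gut bacterial strains were grown at 37 °C for 27 h in 80 µL wells, starting at OD 0.1 before 1:1 dilution. Compounds were at 20 µM final (sweeteners 50 µM). Whole cultures were extracted with cold acetonitrile/methanol containing 0.1% formic acid and centrifuged. Amines were quantified by LC–triple-quadrupole MS (dynamic MRM) against external calibration curves and drift-corrected within batch. Each value is the fold change versus plate DMSO controls, averaged over 2 biological replicates.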

[6] = system: Clostridium sporogenes DSM 1664; assay: fold change of Tryptamine concentration vs plate DMSO controls (fold change (ratio)); higher = more amine produced, active = hit call of the paper (significant change in both replicates, either direction)
Procedure, shortened: as §2

[7] = system: Ruminococcus gnavus DSM 108212; assay: as above
Procedure, shortened: as §2

Escherichia coli IAI1 [8] = assay: fold change of Putrescine concentration vs plate DMSO controls (fold change (ratio)); higher = more amine produced, active = hit call of the paper (significant change in both replicates, either direction)
Procedure, shortened: as §2

[9] = system: Klebsiella aerogenes DSM 30053; assay: as above
Procedure, shortened: as §2

Escherichia coli IAI1 [10] = assay: fold change of Cadaverine concentration vs plate DMSO controls (fold change (ratio)); higher = more amine produced, active = hit call of the paper (significant change in both replicates, either direction)
Procedure, shortened: as §2

[11] = system: Klebsiella aerogenes DSM 30053; assay: as above
Procedure, shortened: as §2

[12] = system: Ruminococcus gnavus DSM 108212; assay: fold change of 2-Phenylethylamine concentration vs plate DMSO controls (fold change (ratio)); higher = more amine produced, active = hit call of the paper (significant change in both replicates, either direction)
Procedure, shortened: as §2

Compound | growth [1] | growth (Escherichia coli IAI1 [2]) | growth [3] | growth [4] | fold change of Histamine concentration [5] | fold change of Tryptamine concentration [6] | fold change of Tryptamine concentration [7] | fold change of Putrescine concentration (Escherichia coli IAI1 [8]) | fold change of Putrescine concentration [9] | fold change of Cadaverine concentration (Escherichia coli IAI1 [10]) | fold change of Cadaverine concentration [11] | fold change of 2-Phenylethylamine concentration [12]
C=CCOC(Cn1ccnc1)c1ccc(Cl)cc1Cl (stereo not drawn) [Enilconazole] (20 µM) | 1.05 | 0.989 | 0.991 | 0.919 | 0.966 (inactive) | 1.19 (inactive) | 1.15 (inactive) | 0.862 (inactive) | 1.01 (inactive) | 0.939 (inactive) | 1.13 (inactive) | 1.56 (active)
CCOC(=O)c1ccc(N)cc1 [Benzocaine] (20 µM) | 1.09 | 1.03 | 1.08 | 1.02 | 0.954 (inactive) | 1.1 (inactive) | 1.06 (inactive) | 0.92 (inactive) | 0.969 (inactive) | 1 (inactive) | 1.01 (inactive) | 1.1 (inactive)
CNC(=C[N+](=O)[O-])NCCSCc1csc(CN(C)C)n1 [Nizatidine] (20 µM) | 1.13 | 1.02 | 1.01 | 1.09 | 1.04 (inactive) | 0.99 (inactive) | 0.971 (inactive) | 0.988 (inactive) | 1.03 (inactive) | 0.984 (inactive) | 1 (inactive) | 0.954 (inactive)
O=C(CCCN1CCC(O)(c2ccc(Cl)cc2)CC1)c1ccc(F)cc1 [Haloperidol] (20 µM) | 0.929 | 0.6 | 0.574 | 0.802 | 1.06 (inactive) | 1.05 (inactive) | 0.96 (inactive) | 1.03 (inactive) | 1 (inactive) | 0.864 (inactive) | 0.992 (inactive) | 0.965 (inactive)
Clc1ccc2c(c1)C(N1CCNCC1)=Nc1ccccc1O2 [Amoxapine] (20 µM) | 1.21 | 1.03 | 1.01 | 1.37 | 0.961 (inactive) | 0.943 (inactive) | 0.983 (inactive) | 0.994 (inactive) | 0.974 (inactive) | 1.02 (inactive) | 1 (inactive) | 0.952 (inactive)
NCCc1c[nH]cn1 [Histamine dihydrochloride] (20 µM) | 0.927 | 1.16 | 1.01 | 0.893 | 1.05 (inactive) | 1.05 (inactive) | 1.06 (inactive) | 1.16 (inactive) | 1.02 (inactive) | 0.952 (inactive) | 0.992 (inactive) | 1.05 (inactive)
O=C(CCCCC(=O)Nc1c(I)cc(I)c(C(=O)O)c1I)Nc1c(I)cc(I)c(C(=O)O)c1I [Iodipamide] (20 µM) | 0.854 | 1.01 | 0.982 | 0.98 | 1.04 (inactive) | 1.02 (inactive) | 0.925 (inactive) | 1.13 (inactive) | 1.02 (inactive) | 1.01 (inactive) | 0.989 (inactive) | 0.892 (inactive)
Cc1ccc(C)c(OCCCC(C)(C)C(=O)O)c1 [Gemfibrozil] (20 µM) | 1.11 | 1.01 | 1.07 | 0.931 | 1.02 (inactive) | 1.01 (inactive) | 1.05 (inactive) | 0.995 (inactive) | 1.02 (inactive) | 0.968 (inactive) | 0.994 (inactive) | 1.03 (inactive)
CC(C)(CO)[C@@H](O)C(=O)NCCCC(=O)O [Hopantenate calcium] (20 µM) | 1.07 | 0.997 | 0.983 | 1.05 | 1.03 (inactive) | 1.02 (inactive) | 1.04 (inactive) | 1.01 (inactive) | 0.995 (inactive) | 1.03 (inactive) | 0.988 (inactive) | 1.03 (inactive)
CC(=O)c1cc2cccc(OCC(O)CNC(C)C)c2o1 (stereo not drawn) [Befunolol] (20 µM) | 0.992 | 1.1 | 0.953 | 0.98 | 1.07 (inactive) | 1.06 (inactive) | 1.02 (inactive) | 1.06 (inactive) | 0.972 (inactive) | 0.997 (inactive) | 0.995 (inactive) | 1.06 (inactive)
NC1CCN(c2nc3c(cc2F)c(=O)c(C(=O)O)cn3-c2ccc(F)cc2F)C1 (stereo not drawn) [Tosufloxacin hydrochloride] (20 µM) | 0.0344 | 0.0566 | 0.173 | 1.45 | 0.0712 (active) | 0.0441 (active) | 0.532 (active) | 0.811 (inactive) | 0.642 (active) | 0.192 (active) | 0.978 (inactive) | 0.615 (active)
OC(CCN1CCCCC1)(c1ccccc1)c1ccccc1 [Pridinol methanesulfonate salt] (20 µM) | 1.18 | 0.97 | 0.996 | 1.02 | 1.05 (inactive) | 1.03 (inactive) | 1.05 (inactive) | 1.21 (inactive) | 0.996 (inactive) | 0.368 (active) | 0.997 (inactive) | 1.04 (inactive)
CCN1CCCC1CNC(=O)c1cc(S(N)(=O)=O)ccc1OC (stereo not drawn) [Sulpiride] (20 µM) | 0.968 | 1 | 0.981 | 1.18 | 1.05 (inactive) | 0.949 (inactive) | 1.03 (inactive) | 0.997 (inactive) | 1.02 (inactive) | 1.03 (inactive) | 0.991 (inactive) | 1.06 (inactive)
COC(=O)[C@H]1[C@H]2C[C@@H]3c4[nH]c5cc(OC)ccc5c4CCN3C[C@H]2C[C@@H](OC(=O)c2cc(OC)c(OC)c(OC)c2)[C@@H]1OC [Reserpine] (20 µM) | 1.21 | 0.987 | 1.02 | 1.01 | 0.943 (inactive) | 1.07 (inactive) | 1.04 (inactive) | 0.935 (inactive) | 0.983 (inactive) | 0.966 (inactive) | 1.01 (inactive) | 1.07 (inactive)
C=C1C[C@@]23CC[C@H]4[C@@](C)(CCC[C@@]4(C)C(=O)O[C@@H]4O[C@H](CO)[C@@H](O)[C@H](O)[C@H]4O)[C@@H]2CC[C@]1(O[C@@H]1O[C@H](CO)[C@@H](O)[C@H](O)[C@H]1O)C3 [Rubusoside] (50 µM) | 1.1 | 1 | 0.969 | 1.01 | 1.01 (inactive) | 1 (inactive) | 0.989 (inactive) | 1.05 (inactive) | 1.01 (inactive) | 1.02 (inactive) | 0.991 (inactive) | 0.981 (inactive)
Clc1ccccc1C(c1ccccc1)(c1ccccc1)n1ccnc1 [Clotrimazole] (20 µM) | 0.97 | 0.974 | 0.998 | 0.513 | 0.999 (inactive) | 0.977 (inactive) | 0.887 (inactive) | 0.997 (inactive) | 1.02 (inactive) | 0.955 (inactive) | 1.01 (inactive) | 0.929 (inactive)
CC(COc1ccccc1)NN (stereo not drawn) [Phenoxypropazine dihydrochloride] (20 µM) | 1.06 | 0.99 | 0.988 | 0.995 | 1.05 (inactive) | 0.619 (active) | 1 (inactive) | 1.01 (inactive) | 1.01 (inactive) | 0.965 (inactive) | 1.02 (inactive) | 1.01 (inactive)
CCCC(=O)Nc1ccc(OCC(O)CNC(C)C)c(C(C)=O)c1 (stereo not drawn) [Acebutolol hydrochloride] (20 µM) | 0.937 | 0.989 | 0.971 | 0.781 | 1.06 (inactive) | 1.03 (inactive) | 1.03 (inactive) | 0.996 (inactive) | 1.01 (inactive) | 0.958 (inactive) | 0.99 (inactive) | 0.985 (inactive)
CC(=O)S[C@@H]1CC2=CC(=O)CC[C@]2(C)[C@H]2CC[C@@]3(C)[C@@H](CC[C@@]34CCC(=O)O4)[C@H]12 [Spironolactone] (20 µM) | 1.1 | 0.915 | 0.916 | 0.833 | 1 (inactive) | 1.03 (inactive) | 1.06 (inactive) | 1.02 (inactive) | 1.01 (inactive) | 1.02 (inactive) | 1 (inactive) | 1.01 (inactive)
CN1CCCC(CC2c3ccccc3Sc3ccccc32)C1 (stereo not drawn) [Metixene hydrochloride] (20 µM) | 1.02 | 0.988 | 1.02 | 1.25 | 0.998 (inactive) | 1.06 (inactive) | 0.807 (inactive) | 0.956 (inactive) | 1.02 (inactive) | 0.999 (inactive) | 1.01 (inactive) | 0.88 (inactive)
O=c1[nH]cnc2c1ncn2[C@@H]1O[C@H](CO)[C@@H](O)[C@H]1O [Inosine] (20 µM) | 0.976 | 1.01 | 1.01 | 0.919 | 1.01 (inactive) | 1.06 (inactive) | 0.997 (inactive) | 1.02 (inactive) | 1.02 (inactive) | 1.01 (inactive) | 0.997 (inactive) | 0.963 (inactive)
Cc1cc(C#N)cc(C)c1Oc1nc(Nc2ccc(C#N)cc2)nc(N)c1Br [Etravirine] (20 µM) | 1.06 | 1.01 | 1.13 | 1.03 | 1.01 (inactive) | 1.03 (inactive) | 0.995 (inactive) | 1.03 (inactive) | 1 (inactive) | 1.04 (inactive) | 0.981 (inactive) | 1.03 (inactive)
C#Cc1cccc(Nc2ncnc3cc(OCCOC)c(OCCOC)cc23)c1 [Erlotinib] (20 µM) | 0.903 | 0.969 | 1.01 | 0.842 | 1.05 (inactive) | 1 (inactive) | 1.02 (inactive) | 0.987 (inactive) | 1.04 (inactive) | 1.02 (inactive) | 1.01 (inactive) | 1.05 (inactive)
Clc1ccc(CSC(Cn2ccnc2)c2ccc(Cl)cc2Cl)cc1 (stereo not drawn) [Sulconazole nitrate] (20 µM) | 0.862 | 1.05 | 0.995 | 0.423 | 0.872 (inactive) | 1 (inactive) | 0.434 (active) | 0.922 (inactive) | 0.96 (inactive) | 0.499 (inactive) | 1.01 (inactive) | 0.667 (active)
